{
  "source": "PubChem BioAssay (EPA / NIEHS)",
  "note": "Records with an inconclusive call do not appear. Calls of active or inactive are those of the source. Rule for the calls: active = hit-call score of the fitted dose curve at least 0.9, where 1 is the maximum; inconclusive = response in the unintended direction; inactive = score below 0.9.",
  "data": [
    {"target": "Retinoic acid receptor RXR-alpha (Homo sapiens) (UniProt P19793)", "sequence (P19793 whole entry, looked up)": "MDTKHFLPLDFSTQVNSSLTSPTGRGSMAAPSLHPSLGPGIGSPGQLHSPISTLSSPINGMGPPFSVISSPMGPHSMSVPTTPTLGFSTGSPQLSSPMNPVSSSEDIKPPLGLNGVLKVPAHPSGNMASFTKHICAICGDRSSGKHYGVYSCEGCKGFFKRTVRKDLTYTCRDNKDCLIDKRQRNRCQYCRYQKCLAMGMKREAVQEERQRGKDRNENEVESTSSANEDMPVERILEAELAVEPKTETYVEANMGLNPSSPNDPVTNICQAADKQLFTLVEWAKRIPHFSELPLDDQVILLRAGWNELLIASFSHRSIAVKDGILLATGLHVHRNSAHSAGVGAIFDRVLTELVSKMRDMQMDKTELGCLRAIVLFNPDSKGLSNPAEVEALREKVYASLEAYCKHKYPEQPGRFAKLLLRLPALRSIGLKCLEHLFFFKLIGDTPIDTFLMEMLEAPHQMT", "experiment": "OT_NURR1_NURR1RXRa_0480: Odyssey Thera (OT) 8-hour HEK293T Protein Complementation Assay for Nurr1/retinoid X receptor (RXR) (AID 2283385)", "method": "OT_NURR1_NURR1RXRa_0480 is a cell-based assay that uses HEK293T, a human kidney cell line, with measurements taken at 8 hours after chemical dosing in a 384-well plate.OT_NURR1_NURR1RXRa_0480 is one of one assay component(s) measured or calculated from the OT_NURR1_NURR1RXRa_0480 assay. It is designed to make measurements of protein fragment complementation, a form of binding reporter, as detected with fluorescence intensity signals by Protein-fragment Complementation technology.Data from the assay component OT_NURR1_NURR1RXRa_0480 was analyzed into 1 assay endpoint. This assay endpoint, OT_NURR1_NURR1RXRa_0480, was analyzed in the positive analysis fitting direction relative to DMSO as the negative control and baseline of activity. Using a type of binding reporter, measures of receptor for gain-of-signal activity can be used to understand the binding at the pathway-level as they relate to the gene RXRA. Furthermore, this assay endpoint can be referred to as a primary readout, because the performed assay has only produced 1 assay endpoint. To generalize the intended target to other relatable targets, this assay endpoint is annotated to the nuclear receptor intended target family, where the subfamily is non-steroidal.\nProtein-fragment complementation assay, or PCA, is a method for the identification and quantification of protein-protein interactions. In the PCA, the proteins of interest (\"bait\" and \"prey\") are each covalently linked to fragments of a third protein (e.g. DHFR, which acts as a \"reporter\"). Interaction between the bait and the prey proteins brings the fragments of the reporter protein in close proximity to allow them to form a functional reporter protein whose activity can be measured.", "values": [
      {"smiles": "C=C(C)[C@@H]1CC=C(C)C(=O)C1", "outcome": "inactive"},
      {"smiles": "CC(C)NCC(O)COc1ccc(CC(N)=O)cc1", "note": "(stereo not given)", "outcome": "inactive"},
      {"smiles": "Cc1ccc(S(=O)(=O)Oc2ccc(N=Nc3ccc(-c4ccc(N=Nc5c(O)ccc6cc(S(=O)(=O)O)cc(S(=O)(=O)O)c56)c(C)c4)cc3C)cc2)cc1", "AC50": "35 µM (active)"},
      {"smiles": "CN1CCOCC1", "outcome": "inactive"},
      {"smiles": "CS(=O)(=O)OCCCCOS(C)(=O)=O", "outcome": "inactive"},
      {"smiles": "COc1ccccc1N=Nc1c(S(=O)(=O)O)cc2cc(S(=O)(=O)O)cc(NC(C)=O)c2c1O", "outcome": "inactive"},
      {"smiles": "Cc1cc(=O)oc2cc(N(C)C)ccc12", "outcome": "inactive"},
      {"smiles": "O=C(O)CCCCCCCCC(=O)O", "outcome": "inactive"},
      {"smiles": "C=C[Si]1(C)O[Si](C)(C=C)O[Si](C)(C=C)O[Si](C)(C=C)O1", "note": "(stereo not given)", "outcome": "inactive"},
      {"smiles": "CCCCCC(C=O)=Cc1ccccc1", "outcome": "inactive"},
      {"smiles": "CCCCC1CCC(O)CC1", "note": "(stereo not given)", "outcome": "inactive"},
      {"smiles": "OCc1cccc(Oc2ccccc2)c1", "outcome": "inactive"},
      {"smiles": "ON=C1CCCCC1", "outcome": "inactive"},
      {"smiles": "C=CC(C)(O)CCC=C(C)C", "note": "(stereo not given)", "outcome": "inactive"},
      {"smiles": "CC(=O)O[C@H]1C[C@@H]2CC[C@@]1(C)C2(C)C", "outcome": "inactive"},
      {"smiles": "c1ccc(Oc2ccccc2)cc1", "outcome": "inactive"},
      {"smiles": "CCCCCC(=O)CC", "outcome": "inactive"},
      {"smiles": "O=c1c(O)c(-c2ccc(O)cc2)oc2cc(O)cc(O)c12", "outcome": "inactive"},
      {"smiles": "CCCCCCCC/C=C\\CCCCCCCC(=O)OCC", "outcome": "inactive"},
      {"smiles": "CCCCC(CC)COC(C)=O", "note": "(stereo not given)", "outcome": "inactive"},
      {"smiles": "CCOC(=O)C1OC1c1ccccc1", "note": "(stereo not given)", "outcome": "inactive"},
      {"smiles": "Oc1ccc2cc(SSc3ccc4cc(O)ccc4c3)ccc2c1", "AC50": "78.7 µM (active)"},
      {"smiles": "CCCCC(CC)COC(=O)c1ccc(O)cc1", "note": "(stereo not given)", "outcome": "inactive"},
      {"smiles": "CCCCCCCCCCCCCC(=O)OCC(O)CO", "note": "(stereo not given)", "outcome": "inactive"},
      {"smiles": "O=C1OC(=O)c2c(Cl)c(Cl)c(Cl)c(Cl)c21", "outcome": "inactive"},
      {"smiles": "Nc1ccccc1[N+](=O)[O-]", "outcome": "inactive"},
      {"smiles": "CCCCCCC(C)(C)S", "outcome": "inactive"},
      {"smiles": "CC(C)c1ccccc1O", "outcome": "inactive"},
      {"smiles": "CC(C=O)Cc1ccc(C(C)(C)C)cc1", "note": "(stereo not given)", "outcome": "inactive"},
      {"smiles": "BrCc1cccc(Oc2ccccc2)c1", "outcome": "inactive"},
      {"smiles": "CC(=O)O[C@@H]1CC2CCC1(C)C2(C)C", "note": "(stereo not given in full)", "outcome": "inactive"},
      {"smiles": "C=C1CC[C@H](O)C/C1=C/C=C1\\CCC[C@]2(C)[C@@H]([C@H](C)/C=C/[C@H](C)C(C)C)CC[C@@H]12", "outcome": "inactive"},
      {"smiles": "COC(=O)c1ccc(C)cc1C1=NC(C)(C(C)C)C(=O)N1", "note": "(stereo not given) (tested in a mixture with another compound)", "outcome": "inactive"},
      {"smiles": "O=CCc1ccccc1", "AC50": "19.1 µM (active)"},
      {"smiles": "O=C(Nc1ccc2c(O)c(N=Nc3ccc(N=Nc4ccc(S(=O)(=O)O)cc4)cc3)c(S(=O)(=O)O)cc2c1)c1ccccc1", "outcome": "inactive"},
      {"smiles": "CCCCCCCCSCCO", "outcome": "inactive"},
      {"smiles": "COCCOCCOCCO", "outcome": "inactive"},
      {"smiles": "CCCCCC(C)=O", "outcome": "inactive"},
      {"smiles": "C1=CC2C3C=CC(C3)C2C1", "note": "(stereo not given)", "outcome": "inactive"},
      {"smiles": "C=C(C)C(=O)OCCOC1CC2CC1C1C=CCC21", "note": "(stereo not given)", "outcome": "inactive"}
    ]}
  ]
}
